The text below walks through data of PubChem BioAssay AID1745848 (National Center for Advancing Translational Sciences (NCATS), 2022).

Among all 2,100 compounds or so, about 940 (45%) were called active. Another 48% or so got no clear call; they are omitted. The set was probably picked from earlier hits. The list shows a part of the results. A number with no mark means an inactive call. Calls come from the whole dose curve; as a rule, active = well fitted inhibition curve with a large enough effect; inconclusive = small, poorly fitted or top-dose-only effect; inactive = no such curve, though single readings can be large or run the other way.
Potency is the fitted concentration of half-maximal effect.

The test is described as follows: Confirmatory qHTS for Inhibitors of ATXN expression.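 For activity change, negative = inhibition: 0% = DMSO vehicle wells and -100% = medium-only wells without cells.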 Note: nearly all actives have a fitted effect of over 65% in size. Conditions: ATXN2-luciferase reporter cells, luminescence, 24 h; series mostly up to 11.5 µM; activity change, negative = inhibition: at the top concentration. The procedure, abridged: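 A titration, incubated 24 h with reporter cells expressing ATXN2-luciferase. Luminescence (SteadyGlo) gives ATXN2 expression, multiplexed GF-AFC fluorescence gives viability; normalised to DMSO and medium-only wells.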
(In general: Quantitative high-throughput screening tests each substance at several concentrations.)
As for `CC1CCN(Cc2c(C(=O)N/N=C/c3cc(Cl)ccc3O)nnn2-c2nonc2N)CC1`, the Potency is 3.55 µM (active).

On to `CCCCOc1ccc(NC2=NC3(CCCC3)N=C(N)N2)cc1`, for which the “activity change, negative = inhibition” value was -18% [at 57.5 µM].

With `Cc1sc2nc(CN3CCCC3)nc(N3CCC(C(N)=O)CC3)c2c1C`, the “activity change, negative = inhibition” value was -14.9% [at 57.5 µM].

Take `C/C(=N\NC(=O)c1cccc2ccccc12)c1ccccn1`: the Potency was 0.708 µM (active).

As to `Cc1cc(NC(=O)/C=C/C(=O)N(c2ccccc2C)C(C(=O)NC2CCCC2)c2ccc(F)cc2)no1` (centres undefined), the Potency is 3.55 µM (active).

As to `CC[C@@]1(O)C(=O)OCc2c1cc1n(c2=O)Cc2cc3c(CN(C)C)c(O)ccc3nc2-1`, the “activity change, negative = inhibition” value was -84.6% [at 57.5 µM].

Consider `CCCCOC(=O)/C=C\C(=O)NC(N)=O`, for which the Potency was 17.8 µM (active).

With `COc1ccc(-c2csc(N(CCCN3CCOCC3)C(=O)c3ccco3)n2)cc1`, the Potency was 3.16 µM (active).

Regarding `COc1ccc(CC(N)c2csc(Nc3ccc(C(=O)c4ccccc4)cc3)n2)cc1` (centres undefined), the “activity change, negative = inhibition” value was -34.6%.

As for `N#C/C(=C\C=C\c1ccccc1[N+](=O)[O-])C(=O)NC1CCCCC1`, the Potency is 17.8 µM (active).

On to `CCc1c2c(nc3ccc(OC(=O)N4CCC(N5CCCCC5)CC4)cc13)-c1cc3c(c(=O)n1C2)COC(=O)[C@]3(O)CC`, for which the Potency was 0.316 µM (active).

`CCCCC1C(=O)CC[C@H]2[C@@H]1CC(=O)[C@@H]2C/C=C\CCCC(=O)O` (some centres undefined): the “activity change, negative = inhibition” value was -21.7%.

As to `CC(=O)c1ccc(NC(=O)COC(=O)c2c3c(nc4ccccc24)/C(=C\c2cccs2)CCC3)cc1`, the Potency is 20 µM (active).

Take `CCc1cc(-c2[nH]ncc2-c2ccc(OC)cc2)c(O)cc1O`: the Potency is 3.98 µM (active).

For `COc1ccc(/C(N)=N/OC(=O)N2CCOCC2)cc1`, the “activity change, negative = inhibition” value is -30.8%.

As to `CCOc1ccc(-n2c(-c3ccccc3)c[n+]3c2CCCCC3)cc1`, the Potency is 8.91 µM (active).

For `NC(Cc1ccc(F)cc1)c1csc(Nc2cc(NCc3ccco3)ncn2)n1` (centres undefined), the “activity change, negative = inhibition” value is 40.8%.

`CCc1ccc(-c2csc(NC(=O)C3CC(=O)N(c4ccc5c(c4)OCCO5)C3)n2)cc1` (centres undefined): the Potency is 11.2 µM (active).

Turning to `O=C(CNc1ccc(F)cc1)N/N=C/c1c(O)ccc2ccccc12`, the Potency is 3.16 µM (active).

For the compound `O=C(N/N=C/c1ccccc1O)c1cccc(C(F)(F)F)c1`, the Potency is 0.631 µM (active).

On to `Nc1c(C(=O)NCc2ccc(F)cc2)c2nc3ccccc3nc2n1CCCN1CCOCC1`, for which the Potency is 3.16 µM (active).

As for `COc1ccc(C2CC(c3cccc(Cl)c3)=NN2c2ccc(S(N)(=O)=O)cc2)cc1` (centres undefined), the Potency was 25.1 µM (active).

Consider `CC(=O)NC(c1ccc(C(C)C)cc1)c1ccc2cccnc2c1O` (centres undefined), for which the Potency is 0.631 µM (active).

Consider `CN1C/C(=C/c2cccnc2)C(=O)/C(=C/c2cccnc2)C1`, for which the “activity change, negative = inhibition” value is 1.08%.

Consider `COc1ccc(O)c(/C=N/NC(=O)CCC(=O)Nc2cccc(C)c2)c1`, for which the Potency is 14.1 µM (active).

On to `CCNc1ccc(Br)cc(C(=O)/C=C/c2ccccc2Cl)c1=O`, for which the “activity change, negative = inhibition” value was 0.525%.

For the compound `C[C@@H]1C[C@@H]2O[C@H]2/C=C\C=C\C(=O)Cc2c(Cl)c(O)cc(O)c2C(=O)O1`, the Potency is 0.631 µM (active).

In the case of `CN[C@H]1C[C@H]2c3[nH]c4ccc(-c5ccc(OC)cc5)cc4c3CCN2C(=O)[C@H]1[C@H](C)O`, the Potency was 3.16 µM (active).

Turning to `O=C1/C(=C/c2ccc([N+](=O)[O-])cc2)C=C(c2ccccc2)N1c1ccc(O)cc1`, the Potency is 2.51 µM (active).

Consider `COCCNc1nc(-c2cc(C)n(CCc3ccc(OC)cc3)c2C)cs1`, for which the “activity change, negative = inhibition” value is -16.2% [at 57.5 µM].

As for `CCOc1ccc(NCc2cccn2-c2nnc(N3CCC(C(=O)NCCCN4CC(C)CC(C)C4)CC3)s2)cc1` (centres undefined), the Potency is 3.16 µM (active).

Turning to `O=C1/C(=C/c2ccncc2)CCC/C1=C\c1ccncc1`, the Potency is 5.62 µM (active).

Turning to `Cc1ccc2sc(N(CCCN(C)C)C(=O)c3ccc(S(=O)(=O)N4CCCCCC4)cc3)nc2c1C`, the Potency is 28.2 µM (active).

Regarding `COc1cccc(CNc2nc(NCc3ccccc3)nc3ccsc23)c1`, the Potency is 15.8 µM (active).

For the compound `Cn1nnnc1Sc1ncnc2scc(-c3ccsc3)c12`, the Potency was 14.1 µM (active).

As to `COc1ccc(NC(=O)c2cc(-c3cc(Cl)ccc3OC)n[nH]2)cc1OC`, the Potency was 0.631 µM (active).

`COc1ccc(OCc2cccc(C(=O)Nn3cc([N+](=O)[O-])cn3)c2)cc1`: the Potency was 0.398 µM (active).

Turning to `Cc1cc2c(c(/C=C/C(=O)c3ccccc3)c1)OC1(C=C2)Oc2ccccc2C(=O)N1C` (centres undefined), the Potency was 25.1 µM (active).

Take `CCOC(=O)c1c(NC(=O)/C=C/C(=O)O)sc(C)c1-c1ccc(Cl)cc1`: the Potency was 25.1 µM (active).

For the compound `CCCC(=O)NC(c1ccc(OC)c(OC)c1)c1cc(Cl)c2cccnc2c1O` (centres undefined), the Potency was 2.51 µM (active).

Regarding `Cc1ccccc1NC(=O)CSc1n[nH]c(-c2ccccn2)n1`, the Potency is 14.1 µM (active).

As for `C/C(=N\NC(=O)CCCNc1ccc(C)cc1)c1ccccn1`, the Potency is 14.1 µM (active).

`Cc1cc(C)c2nc(N3CCCC(C(=O)N4CCN(c5ncccn5)CC4)C3)sc2c1` (centres undefined): the Potency was 3.16 µM (active).

Regarding `N=c1n(CCN2CCCCC2)c2ccccc2n1CC(O)c1ccc(Cl)c(Cl)c1` (centres undefined), the Potency is 15.8 µM (active).

`O=C(c1ccoc1)N1CCN(c2cc(-c3ccco3)nc3cc(-c4ccccc4)nn23)CC1`: the Potency is 25.1 µM (active).

On to `CCCCOc1ccccc1NC(=O)Cn1c(-c2nonc2N)nc2ccccc21`, for which the Potency was 3.98 µM (active).

With `CCn1c(C)cc(C(=O)CN2C(=O)c3ccccc3S2(=O)=O)c1C`, the Potency is 1.26 µM (active).

`CCC(CC)C(=O)c1c[nH]c(C(=O)NCc2ccccn2)c1`: the “activity change, negative = inhibition” value was -10.4% [at 57.5 µM].

As for `COc1cccc(CNc2nc3cc(-c4ccc(C(=O)N5CCN(C)CC5)cc4)sc3c(=O)n2C)c1`, the Potency was 28.2 µM (active).

For `CC(=O)Oc1ccc(N(C(C)=O)S(=O)(=O)c2ccc(C)cc2C)c2ccccc12`, the Potency was 31.6 µM (active).

Consider `Cc1ccc(/C=C2\SC(=S)N(CCCC(=O)Nc3cccnc3)C2=O)cc1`, for which the Potency was 2.24 µM (active).

As for `O=C(Nc1ccc(F)cc1)Nc1cc(OCC(F)(F)F)cc(OCC(F)(F)F)c1`, the Potency was 3.55 µM (active).

As to `COC(=O)C1=C(C)N(Cc2ccccc2)C(=NCCc2ccccn2)N[C@H]1c1cccc(C(F)(F)F)c1`, the Potency was 3.16 µM (active).

With `COc1ccc(C(NC(=O)c2cccnc2)c2cc(Cl)c3cccnc3c2O)cc1OC` (centres undefined), the Potency is 2.51 µM (active).
